Compound activity deposited in PubChem BioAssay by National Center for Advancing Translational Sciences (NCATS).
VP16 counter – Gal4-VP16 reporter inhibition counter-screen; AID 2546; Drosophila S2 Gal4-VP16 UAS-luciferase, luminescence, 20 h; Potency, µM (series often up to 53.6 µM), for the others: at the highest dose activity, negative = inhibition, usual class: inhibitors; 310,000 compounds, 3.5% hits;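 note: Gal4-VP16 expression switched on by copper sulfate through the metallothionein promoter; potency is the fitted concentration of half-maximal effect; % is set by controls: 0 for no effect and ±100 for the full control effect; nearly all actives have a fitted effect of over 50% in size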
RORgamma inh – inhibitors of mouse ROR gamma transcriptional activity | P51450 | Drosophila S2 Gal4-RORgamma UAS-luciferase reporter, 20 h | Potency, µM (highest dose often 53.6 µM), without a hit: top-dose activity change, negative = inhibition, hits mostly inhibitors | 310,000 compounds, 5.4% hits; note: potency is the fitted concentration of half-maximal effect; % is set by controls: 0 for no effect and ±100 for the full control effect; nearly all actives have a fitted effect of over 60% in size
Target sequence (P51450 whole entry, looked up, the tested form may be a part): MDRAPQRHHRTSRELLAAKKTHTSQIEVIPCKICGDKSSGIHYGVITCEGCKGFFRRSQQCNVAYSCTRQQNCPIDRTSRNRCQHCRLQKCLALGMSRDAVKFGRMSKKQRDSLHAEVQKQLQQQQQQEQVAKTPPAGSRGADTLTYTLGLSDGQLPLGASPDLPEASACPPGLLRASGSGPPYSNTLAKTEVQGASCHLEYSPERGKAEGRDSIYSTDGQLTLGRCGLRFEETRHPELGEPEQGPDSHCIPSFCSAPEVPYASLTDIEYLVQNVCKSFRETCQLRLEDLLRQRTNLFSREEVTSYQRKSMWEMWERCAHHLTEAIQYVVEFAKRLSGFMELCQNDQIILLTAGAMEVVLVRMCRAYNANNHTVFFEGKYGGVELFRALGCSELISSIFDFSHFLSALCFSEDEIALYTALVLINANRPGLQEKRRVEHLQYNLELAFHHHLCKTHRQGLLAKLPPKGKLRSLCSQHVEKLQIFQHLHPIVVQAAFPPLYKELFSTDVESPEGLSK
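Luminescence from a UAS-regulated Photinus luciferase reporter in stably transfected Drosophila Schneider cells is measured; decreased signal marks ROR gamma inhibition. Fusion expression is induced by 700 uM copper sulfate for 20 hr.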
MCF10A rerep – DNA re-replication induction in MCF 10a cells; MCF 10A DNA re-replication, Hoechst nuclear intensity, 48 h; Potency, µM (titrated, usually from 46.1 µM), for the others: top-dose activity, positive = re-replication, hits mostly activators; 350,000 compounds, 2.9% hits; AID 624296; note: potency is the fitted concentration of half-maximal effect; % of control where 0% means no effect; nearly all actives have a fitted effect of over 50% in size
Chronic BCR inh – inhibitors of chronic active B-cell receptor signaling; ABC-DLBCL IkBa-CBG/CBR reporter, luminescence ratio, 4 h; Potency, µM (doses to about 46.1 µM), for inactives: at the highest dose activity change, negative = inhibition, usual class: inhibitors; 340,000 compounds, 0.05% hits; AID 493014; active = well fitted inhibition curve with a large enough effect in the signal ratio, with a control signal flat, not every such curve was filed as active; inconclusive = small, poorly fitted or top-dose-only effect, or effect the other way, or a change in a side signal; the % refers to the signal ratio;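 note: potency is the fitted concentration of half-maximal effect; plate controls were basal doxycycline-induced cells for no effect and cells given 10 µM MG132 for full effect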
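TMD8 ABC-DLBCL cells carrying doxycycline-inducible green luciferase fused to IkappaBalpha plus unfused red luciferase were exposed to compounds (up to 46 uM) for 4 hrs at 37C. Activity came from the overlap-corrected green/red luminescence ratio.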
Giardia kill – kills Giardia lamblia; Giardia lamblia trophozoite viability; activity change, % at 7.66 µM, hits read low; 340,000 compounds, 0.15% hits; AID 540267; in the data active = activity change below about -80%; inconclusive = between about -30% and that limit;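 note: parasites exposed to compound for two days anaerobically before the ATP read; % is set by controls: 0 for no effect and ±100 for the full control effect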
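Luminescence from cellular ATP indicates surviving trophozoites (100 cells/well) following 48 hrs anaerobic compound treatment at 37 deg C; signal develops 15-30 min at room temperature.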
SW480 rereplic – inducers of DNA re-replication in SW480 colon cancer cells | SW480 DNA re-replication, Hoechst DNA content imaging, 48 h | Potency, µM (top dose mostly 46.1 µM), for inactives: at the top dose re-replication activation, actives largely listed as activators | 340,000 compounds, 1.8% hits; note: potency is the fitted concentration of half-maximal effect; % of control where 0% means no effect; nearly all actives have a fitted effect of over 55% in size
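Cells (250 per well) received 23 nL compound or DMSO by pin tool and were kept 48 hr at 37 C, 5% CO2. Nuclei were then stained with Hoechst for 40 min and scanned for DNA content.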
Starred values were filed as active, the others as inactive; ? = inconclusive; nt = not tested or not shown; ! = a repeat was not active; [ ] = another dose, or the depositor's remark. Hits are enriched below; roughly 8.3% of the tested compounds scored in any of these assays. Unless noted, calls come from the whole dose curve; as a rule, active = well fitted curve in the direction sought with a large enough effect; inconclusive = small, poorly fitted or top-dose-only effect, or another doubt; inactive = no such curve, though single readings can be large; an effect the other way counts as inactive or inconclusive.

SMILES | VP16 counter | RORgamma inh | MCF10A rerep | Chronic BCR inh | Giardia kill | SW480 rereplic
N#Cc1ccccc1NC(=O)CSc1nnc(-c2ccccc2)n1-c1ccccc1 | 19% | 9% | ? | 4% | 17 | 23µM*
CCOc1ccc(N(CC(=O)Nc2ccccc2C)S(=O)(=O)c2c(C)noc2C)cc1 | 0% | 14% | 2.6µM* | ? | 19 | 3.3µM*
CCOc1cc2[nH]c(=S)n(C3CC3)c(=O)c2cc1OCC | 16µM* | 4.5µM* | 2% | ? | -15 | -6%
S=C1NCN(CCc2ccccc2)CN1Cc1ccccc1 | 3% | 5% | -1% | 0% | -6 | -6%
COC(=O)c1ccc(Cl)c(S(=O)(=O)N2CCCC2)c1 | -11% | 1% | -8% | -4% | -14 | -9%
CCc1ccc(-c2csc3[n+]2CCN3C(C)=O)cc1 | 0% | -44% | ? | -7% | 9 | 2.3µM*
Cc1cccc(NC(=O)CSc2nnc(CNC(=O)c3ccco3)o2)c1 | -1% | 42% | -6% | -8% | 3 | 1%
Cn1cccc1C(=O)N1CCC2(CCN(Cc3nccs3)CC2)CC1 | 7% | 0% | nt | nt | nt | nt
Cc1ccc(C(=O)N/N=C(/CC(=O)c2cccs2)C(F)(F)F)cc1 | 7.1µM* | 11µM* | 18µM* | ? | 8 | -3%
CC(C)[C@@H](C(=O)NCc1ccco1)N1C(=O)N2CCc3c([nH]c4ccccc34)[C@@]2(C)C1=O | 1% | 8% | 1% | 1% | 3 | -23%
O=C(COC(=O)c1ccc(-c2nnc(-c3ccccc3)o2)cc1)c1ccccc1 | -7% | 1% | ? | ? | 17 | 16µM*
CN(C)c1ccc(C(=S)N2CCOCC2)cc1Br | 29% | -39% | -2% | 0% | -23 | -2%
CCOc1ccc2oc(-c3ccccc3)c(C(N)=O)c2c1 | 20% | 35% | 8% | ? | -8 | -1%
COc1ccc(OC)c(-c2csc(N(CC3CCCO3)C(=O)Cc3ccccc3)n2)c1 (centres undefined) | 0% | -6% | 9% | -1% | 7 | 0%
COC(=O)c1ccccc1NC(=O)CN1CCN(c2ccccn2)CC1 | -1% | 5% | -3% | 13% | -14 | 2%
CSc1ccc(CN2CCCN(C)CC2)cc1 | 5% | -15% | ? | 2% | -11 | -8%
CCCc1ccc(OCC(O)CN2CCCC2)cc1 (centres undefined) | -2% | 1% | 15µM* | -3% | 9 | -2%
COc1cc(C2Nc3ccccc3C(=O)N2Cc2ccco2)ccc1O (centres undefined) | nt | nt | nt | nt | 7 | nt
CCCCN(CC)CCNC(=O)Cn1cc2c(n1)-c1c(oc(C(=O)N3CCCC3)c1C)CC2 | ? | 16µM* | -4% | ? | 6 | -6%
C/C(=N\N1C(=O)c2ccccc2NC1c1ccccc1)c1ccccc1O (centres undefined) | 2.8µM* | 0.56µM* | 4% | 6% | -8 | ?
COCC(=O)Nc1ccc2c(c1)OCC(=O)N2Cc1ccc(C)cc1 | -12% | 19% | 23µM* | -3% | -3 | 5%
Cc1occc1C(=O)O/N=C(\N)c1ccccc1 | 10µM* | ? | -3% | ? | 16 | 6%
CN(C)c1ccc(/C=N/N(CCO)C2=NS(=O)(=O)c3ccccc32)cc1 | -10% | -10% | 0% | -2% | 6 | -1%
CN(C)CCCOc1ccc2c(c1)Sc1ccccc1CC2=O | -4% | 17% | ? | ? | ? | 0%
CCN(CC)C(=O)Nc1ccc(OC[C@H](O)CNC(C)(C)C)c(C(C)=O)c1 | 5% | 9% | 1% | nt | nt | -1%
SMILES | VP16 counter | RORgamma inh | MCF10A rerep | Chronic BCR inh | Giardia kill | SW480 rereplic
CCOc1ccc(NC(=S)N2CCCC2)cc1 | -6% | -16% | 0% | 5% | 2 | 5%
Cn1c(C=O)c(-c2ccc3c(c2)OCCO3)c2ccccc21 | nt | nt | 16µM* | ? | -2 | 4%
Cc1cccc(N(Cc2ccccc2)C(=O)CCl)c1 | -25% | 10µM* | ? | ? | -13 | 21%
NC(=S)N/N=C/c1ccc(-c2ccc(SC(F)F)cc2)o1 | 1.1µM* | 0.5µM* | 17% | ? | 11 | 6%
O=C(Cc1cccc(NC(=O)C2CCCN(C(=O)C3CC3)C2)c1)Nc1ccc(C(=O)N2CCOCC2)cc1 (centres undefined) | nt | nt | 5% | nt | -21 | 7%[9.22 µM]
COc1ccc(Nc2nc(-c3sc(C)nc3C)cs2)c(OC)c1 | -20% | -5% | ? | ? | -13 | 21µM*
Cc1ccc2nc(-c3sc4nc(C)ccc4c3N)[nH]c2c1 | -13% | 39% | 16µM* | ? | 7 | ?
Cc1ccc2c(Cl)cc(Cl)c(OCC(=O)N3CCOCC3)c2n1 | nt | nt | -1% | 0% | -1 | -14%
CCCC(=O)NC(=S)Nc1c(C)cc(Br)cc1C | nt | nt | 2% | nt | -5 | 15%
Cc1ccc(S(=O)(=O)N2CCN(c3nc(C(N)=O)nc4ccccc34)CC2)cc1 | nt | nt | nt | nt | 14 | nt
CC(C)(C)C#CCn1c(/C=[N+](\[O-])C2CCCCC2)nc2ccccc21 | -13% | 10µM* | 14% | -2% | 0 | ?
O=c1oc2ccccc2c(O)c1C=NCc1ccccn1 | 1µM* | 0.56µM* | ? | ? | 1 | -2%
O=c1c2c(nc3c(-c4cccc(Br)c4)c[nH]n13)CCCC2 | 3.2µM* | 2.5µM* | -68%[0.0737 µM] | -5% | 0 | ?
O=C(Nc1ccc(Cl)cc1)c1cccnc1N1CCCCC1 | 10% | 0% | ? | 11% | -8 | 2%
Cc1ccc(NC(=O)NCC2CCN(Cc3cccc(Cl)c3)CC2)cc1Cl | -24% | 20µM* | ? | 0% | -10 | -6%
CCCc1cc(-c2n[nH]c(=S)n2CC)cs1 | 11µM* | 7.1µM* | 4% | -12% | -11 | -2%
CC(C)CCn1c(=O)c2ccccc2n2c(=S)[nH]nc12 | 13µM* | 4µM* | 19% | 7% | -1 | -6%
